“And” between values parts separate entries of the source, which are not always exact repeats. Identical values can stand only once. Compounds without any hit were thinned out: in the full panel of roughly 83,000, 20% have a hit.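 Testing used 96-well plates and a 48-hour single-concentration exposure. Example: -40 means 40% of the starting cells died.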 Values without a mark were called inactive. The source made the active and inactive calls. The calls were made as follows: active = growth percent below 10; inactive = the rest.

Among the test systems are OVCAR-3 ovarian; HS 578T breast; NCI/ADR-RES ovarian.
What all share (experiment): NCI-60 one-dose screen, 48 h (100 = growth as untreated, 0 = no growth, -100 = all killed)
A further assay relates to SK-MEL-2 melanoma. Particulars: 10 µM unless noted.
A further assay concerns EKVX NSCLC. Particulars: 10 µM unless noted.
The subject of a further assay is SN12C renal. As to conditions: 10 µM unless noted.
The subject of the next assay is UO-31 renal. As to conditions: 10 µM unless noted.
A further assay deals with ACHN renal. Particulars: 10 µM unless noted.
The next assay has as its system CAKI-1 renal. Particulars: 10 µM unless noted.
Another assay has as its system A498 renal. Particulars: 10 µM unless noted.
The subject of a further assay is CCRF-CEM leukemia. As to conditions: 10 µM unless noted.
A further assay relates to SR leukemia. As to conditions: 10 µM unless noted.
The next assay relates to OVCAR-8 ovarian. Particulars: 10 µM unless noted.
The test system of a further assay is SK-OV-3 ovarian. As to conditions: 10 µM unless noted.
For the next assay, the system named is IGROV1 ovarian. As to conditions: 10 µM unless noted.
The test system of the next assay is TK-10 renal. Particulars: 10 µM unless noted.
The next assay has as its system RPMI-8226 leukemia. As to conditions: 10 µM unless noted.
In a further assay the test system is OVCAR-5 ovarian. Particulars: 10 µM unless noted.
In the next assay the test system is OVCAR-4 ovarian. As to conditions: 10 µM unless noted.
For another assay, the system named is MOLT-4 leukemia. As to conditions: 10 µM unless noted.

`O=C(O)c1c(Cl)c(Cl)c(Cl)c(Cl)c1-c1c2cc(I)c(=O)c(I)c-2oc2c(I)c(O)c(I)cc12`: the growth was -26.1% (active) in the assay on OVCAR-3 ovarian (100 µM); 107% and 93.5% with HS 578T breast (10 µM); 27.5% in the assay with HS 578T breast (100 µM); 103% and 98% and 109% in the assay on NCI/ADR-RES ovarian (10 µM); 10.7% with NCI/ADR-RES ovarian (100 µM).

Turning to `Nc1ccc(SSc2ccc(N)cc2)cc1`, the growth with SK-MEL-2 melanoma was 91.6%; with EKVX NSCLC, 106%; with SN12C renal, 101%; with UO-31 renal, 73.6%; in the assay with ACHN renal it was 93.5%; with CAKI-1 renal, 98.5%. Besides, the growth was 103% in the assay on A498 renal; 106% with CCRF-CEM leukemia; 104% in the assay with SR leukemia; 88% in the assay with OVCAR-8 ovarian; 114% with SK-OV-3 ovarian; 108% in the assay with IGROV1 ovarian. Further, the growth in the assay on OVCAR-3 ovarian (10 µM unless noted) is 114%; in the assay with HS 578T breast (10 µM unless noted) it was 109%; with NCI/ADR-RES ovarian (10 µM unless noted) it was 97.5%.

Consider `O=C(CC1(O)C(=O)Nc2c(Cl)ccc(Cl)c21)c1ccc(Cl)cc1Cl` (centres undefined), for which the growth was 98.9% in the assay with SK-MEL-2 melanoma; 85.2% in the assay with EKVX NSCLC; 104% in the assay on SN12C renal; 105% with TK-10 renal; 107% in the assay on ACHN renal; 93.8% in the assay on CAKI-1 renal. Moreover, the growth with A498 renal was 79.7%; in the assay with CCRF-CEM leukemia it was 112%; with SR leukemia it was 86.9%; in the assay with RPMI-8226 leukemia it was 99.9%; in the assay on OVCAR-8 ovarian it was 107%; in the assay on OVCAR-5 ovarian, 110%. The growth with OVCAR-4 ovarian was 87.9%; in the assay on SK-OV-3 ovarian, 84.9%; with IGROV1 ovarian it was 97.6%; in the assay on OVCAR-3 ovarian (10 µM unless noted), 106%; with HS 578T breast (10 µM unless noted), 94%; with NCI/ADR-RES ovarian (10 µM unless noted) it was 106%.

For `Cc1ccc(NS(=O)(=O)c2ccc(C)cc2)cc1`, the growth in the assay with SK-MEL-2 melanoma is 101% and 79.6%; in the assay on SN12C renal, 105% and 99.8%; in the assay on UO-31 renal, 93% and 79.3%; in the assay on TK-10 renal, 104% and 91.5%; in the assay with ACHN renal it was 113% and 96.6%; in the assay on CAKI-1 renal, 90.9% and 96%. For the same compound, the growth in the assay with A498 renal was 92.8% and 93.4%; in the assay on CCRF-CEM leukemia it was 92.3% and 97.2%; with MOLT-4 leukemia, 94% and 98.5%; in the assay with SR leukemia it was 91.7% and 97.8%; in the assay on RPMI-8226 leukemia, 83.1% and 95.2%; with OVCAR-8 ovarian, 97.5% and 92.7%. Besides, the growth in the assay on OVCAR-5 ovarian is 111% and 105%; with OVCAR-4 ovarian, 93.7% and 106%; in the assay on SK-OV-3 ovarian it was 109% and 101%; in the assay with IGROV1 ovarian, 111% and 107%; in the assay on OVCAR-3 ovarian (10 µM unless noted), 105% and 98.9%; in the assay with NCI/ADR-RES ovarian (10 µM unless noted) it was 104% and 99.7%.

With `CC1OC2CC(=O)OC2C2=C1C(=O)c1c(O)cccc1C2=O` (centres undefined), the growth with SK-MEL-2 melanoma is -61.2% (active); with EKVX NSCLC it was -53.3% (active); with SN12C renal, -94.9% (active); with UO-31 renal, -90.7% (active); with ACHN renal, -97.4% (active); in the assay on CAKI-1 renal, -82.5% (active). The growth was 0.534% (active) with CCRF-CEM leukemia; -7.62% (active) in the assay with MOLT-4 leukemia; -30% (active) in the assay on SR leukemia; -9.64% (active) with RPMI-8226 leukemia; -14.7% (active) in the assay with OVCAR-8 ovarian; -75.2% (active) with OVCAR-5 ovarian. In addition, the growth is -98.5% (active) in the assay on OVCAR-4 ovarian, 21% in the assay with SK-OV-3 ovarian, -97.9% (active) in the assay with OVCAR-3 ovarian (10 µM unless noted) and -6.77% (active) in the assay with NCI/ADR-RES ovarian (10 µM unless noted).

`CC1OC(OC2C(OC3CCC4(C)C(CCC5(C)C4CC=C4C6CC(C)(C)CCC6(CO)C(O)CC45C)C3(C)C)OC(C(=O)O)C(OC3OC(COC4OC(CO)C(O)C(O)C4O)C(O)C(O)C3O)C2O)C(O)C(O)C1O` (centres undefined): the growth in the assay with SK-MEL-2 melanoma is -75.3% (active); with EKVX NSCLC, -74.8% (active); with SN12C renal it was -77.7% (active); in the assay with TK-10 renal, -69.3% (active); with ACHN renal, -100% (active); in the assay with CAKI-1 renal it was -95.3% (active). The growth with A498 renal is -88% (active); with CCRF-CEM leukemia, -26.3% (active); with MOLT-4 leukemia, -67% (active); in the assay on SR leukemia, -44.2% (active); in the assay on OVCAR-5 ovarian, -64% (active); in the assay on OVCAR-4 ovarian, -84.3% (active). Besides, the growth in the assay on SK-OV-3 ovarian was -83.4% (active); in the assay with IGROV1 ovarian, -81.6% (active); with OVCAR-3 ovarian (10 µM unless noted), -50.7% (active); in the assay on HS 578T breast (10 µM unless noted) it was -35.2% (active); in the assay with NCI/ADR-RES ovarian (10 µM unless noted) it was -68% (active).

Take `N#CC1C(=O)SC2c3ccccc3C(=O)c3ccccc3C12` (centres undefined): the growth in the assay on SK-MEL-2 melanoma is 98.5%; in the assay on SN12C renal, 101%; in the assay on UO-31 renal it was 89.5%; in the assay with TK-10 renal it was 99.5%; in the assay with ACHN renal it was 114%; in the assay on CAKI-1 renal, 88%. Besides, the growth in the assay with A498 renal was 105%; with CCRF-CEM leukemia, 95%; in the assay with MOLT-4 leukemia, 99.6%; in the assay on SR leukemia it was 90.1%; in the assay with RPMI-8226 leukemia it was 94.6%; with OVCAR-8 ovarian it was 99%. The growth in the assay with OVCAR-5 ovarian is 105%; in the assay with OVCAR-4 ovarian, 99.1%; with SK-OV-3 ovarian, 98.2%; with IGROV1 ovarian, 110%; in the assay with OVCAR-3 ovarian (10 µM unless noted) it was 109%; with NCI/ADR-RES ovarian (10 µM unless noted), 104%.

`C1=C(c2ccccc2)C(c2ccc(OCCN3CCCCC3)cc2)Oc2ccccc21` (centres undefined): the growth in the assay with SK-MEL-2 melanoma was 77.3%; with EKVX NSCLC it was 69.1%; with SN12C renal, 55.3%; in the assay on UO-31 renal, 56.7%; with ACHN renal, 71.5%; with CAKI-1 renal, 30%. The growth in the assay on A498 renal is 94%; with CCRF-CEM leukemia, 37.5%; with MOLT-4 leukemia, 47.1%; with SR leukemia it was -0.379% (active); in the assay on OVCAR-8 ovarian, 77%; in the assay on OVCAR-5 ovarian, 72.4%. The growth was 64% with OVCAR-4 ovarian; 74% in the assay on SK-OV-3 ovarian; 44.2% in the assay with IGROV1 ovarian; 65.6% with OVCAR-3 ovarian (10 µM unless noted); 68.4% in the assay with NCI/ADR-RES ovarian (10 µM unless noted).
